Molecules are shown by their SMILES. The whole screen tested about 400,000 compounds, of which about 1,900 (0.47%) were called active. Roughly 14% stayed inconclusive and do not appear here. The rule behind the calls is not given here. Shown is part of a subset that was picked to be rich in actives.

The target in this assay is Ataxin-2 (Homo sapiens) (UniProt Q99700). The experiment in a line: qHTS for Inhibitors of ATXN expression. The class given is functional. Background: qHTS replaces the single test concentration by a dilution series.
Chain of Ataxin-2 (Homo sapiens) (Q99700 whole entry): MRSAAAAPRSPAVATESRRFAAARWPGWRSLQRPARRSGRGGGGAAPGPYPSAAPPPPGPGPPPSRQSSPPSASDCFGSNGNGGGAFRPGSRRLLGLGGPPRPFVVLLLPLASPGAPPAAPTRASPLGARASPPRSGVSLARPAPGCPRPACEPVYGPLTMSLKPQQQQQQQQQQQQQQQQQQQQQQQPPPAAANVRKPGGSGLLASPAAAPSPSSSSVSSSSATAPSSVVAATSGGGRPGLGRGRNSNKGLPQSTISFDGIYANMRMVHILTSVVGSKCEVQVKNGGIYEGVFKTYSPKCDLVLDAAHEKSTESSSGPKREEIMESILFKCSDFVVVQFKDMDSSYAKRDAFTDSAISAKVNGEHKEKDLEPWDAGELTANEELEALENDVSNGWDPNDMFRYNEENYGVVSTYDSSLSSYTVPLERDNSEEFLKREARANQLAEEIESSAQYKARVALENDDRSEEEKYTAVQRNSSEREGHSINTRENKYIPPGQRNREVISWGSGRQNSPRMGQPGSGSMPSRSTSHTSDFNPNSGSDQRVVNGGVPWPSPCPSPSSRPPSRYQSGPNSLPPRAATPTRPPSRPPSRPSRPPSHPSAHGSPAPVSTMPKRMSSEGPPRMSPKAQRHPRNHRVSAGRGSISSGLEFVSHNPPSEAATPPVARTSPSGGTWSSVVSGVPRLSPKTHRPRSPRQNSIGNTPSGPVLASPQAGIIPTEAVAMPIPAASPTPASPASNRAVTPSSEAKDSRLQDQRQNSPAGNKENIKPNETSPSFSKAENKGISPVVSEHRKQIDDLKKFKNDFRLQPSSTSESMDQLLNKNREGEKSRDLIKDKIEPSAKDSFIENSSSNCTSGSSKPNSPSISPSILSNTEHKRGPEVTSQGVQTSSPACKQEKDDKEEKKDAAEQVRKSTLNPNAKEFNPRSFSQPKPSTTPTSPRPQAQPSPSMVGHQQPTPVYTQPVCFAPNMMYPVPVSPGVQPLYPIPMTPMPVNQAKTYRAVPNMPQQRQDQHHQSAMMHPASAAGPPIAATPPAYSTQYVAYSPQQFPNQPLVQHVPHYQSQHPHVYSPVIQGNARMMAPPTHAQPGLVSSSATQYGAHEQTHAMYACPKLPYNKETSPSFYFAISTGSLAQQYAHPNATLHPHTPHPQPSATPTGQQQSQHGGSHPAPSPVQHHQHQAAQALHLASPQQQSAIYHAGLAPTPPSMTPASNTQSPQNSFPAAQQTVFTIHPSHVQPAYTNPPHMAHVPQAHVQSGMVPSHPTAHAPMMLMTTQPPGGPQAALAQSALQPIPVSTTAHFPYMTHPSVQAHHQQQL
With `O=C1NCN(c2ccccc2)C12CCN(C(c1cccc3ccccc13)c1nnnn1Cc1ccccc1)CC2` (stereo not drawn), the Potency is 39.8 µM (active). With `O=C(NCC1=C(c2ccc3ccccc3c2)C[C@@H]2CC[C@H]1N2Cc1ccco1)c1ccc([N+](=O)[O-])cc1` the figure was 31.6 µM (active).

As to `CC(C)c1ccc(N2C(=O)NC(=O)/C(=C/C=C/c3ccco3)C2=O)cc1`, the Potency was 39.8 µM (active). For the molecule `Cc1n[nH]c2ccc(-c3cncc(OC[C@@H](N)Cc4c[nH]c5ccccc45)c3)cc12`, the Potency was 11.2 µM (active). With `CCCCn1nnnc1C(c1cccs1)N1CCC2(CC1)C(=O)NCN2c1ccccc1` (stereo not drawn) the figure was 31.6 µM (active). To `Cc1nc2cc(OC(=O)N(C)Cc3cccc(-c4ccncc4)c3)ccc2s1` belongs 39.8 µM (active); to `O=C1NC(=O)N(CCc2ccc(F)cc2)C(=O)/C1=C/NNC(=O)c1ccncc1`, “inactive”.

Regarding `N=C(N)N/N=C/c1cn(-c2ccccc2)nc1-c1cccs1`, the Potency is 11.2 µM (active). With `Nc1c(C(=O)NCCN2CCOCC2)c2nc3ccccc3nc2n1Cc1ccccc1` the entry was “inactive”. To `CN(c1ccc(O)cc1)c1ccc([N+](=O)[O-])c2nonc12` belongs 20 µM (active); to `O=C(Cn1c(NCCCl)nc2ccccc21)c1ccc(Br)cc1`, “inactive”; to `Cc1ccc(C[n+]2c(-c3ccc(C)cc3)cc(-c3ccc(C)cc3)cc2-c2ccc(C)cc2)cc1`, 12.6 µM (active). With `CC1=NCCc2c1[nH]c1cc(O)ccc21` the entry was “inactive”; with `Cc1ccc(C)c(S(=O)(=O)Nc2ccc3c(c2)CCCN3C(=O)c2cccs2)c1`, 39.8 µM (active); with `O=C(Nc1cccc(C(F)(F)F)c1)C1CCCN1S(=O)(=O)c1cccc2nsnc12` (stereo not drawn), 22.4 µM (active). As for `CCC1(OC(=O)CN)C(=O)OCc2c1cc1n(c2=O)Cc2cc3ccccc3nc2-1` (stereo not drawn), the Potency result is “inactive”. To `CC1=CC2/C=C(\C)CCC(O)C(O)/C=C/C(=O)C23C(=O)NC(CC(C)C)C3C1C` (stereo not drawn) belongs 3.77 µM (active); to `C[C@@]12CC[C@H](O)C[C@@H]1CC[C@H]1[C@@H]2C[C@@H](O)[C@]2(C)[C@@H](C3=CC(=O)OC3)CC[C@]12O`, 3.16 µM (active). With `C=CC[C@@H](CC/C=C/C=C/CC/C=C\[C@@H]1CSC([C@@H]2C[C@@H]2C)=N1)OC`, the Potency was 17.8 µM (active). Take `O=C(c1cccn2c(=O)c3cc(Cl)ccc3nc12)N1CCC2(CC1)OCCO2`: the Potency entry is “inactive”. With `COc1ccc(-n2nnnc2C(c2ccnc3ccccc23)N2CCC3(CC2)C(=O)NCN3c2ccccc2)cc1` (stereo not drawn) the figure was 39.8 µM (active); with `COc1ccc2cc1Oc1ccc(cc1)C[C@H]1c3cc(c(OC)cc3CCN1C)Oc1c(O)c(OC)cc3c1[C@H](C2)N(C)CC3`, 20 µM (active); with `Oc1nc2ccccc2n1C1CCN(C(c2cccs2)c2nnnn2Cc2ccccc2)CC1` (stereo not drawn), 22.4 µM (active). With `O=C(COc1ccccc1)N1CCN(CCN2C(=O)c3cccc4cccc(c34)C2=O)CC1` the entry was “inactive”; with `CCCCN1C(=O)/C(=C/NNC(=O)c2ccncc2)C(=O)NC1=S`, “inactive”. On to `CCOC(=O)[C@]12Cc3ccccc3[C@H]1N(C)C(=O)c1cc(OC)ccc12`, for which the Potency is 31.6 µM (active). With `CC1(C)OC(c2ccccc2)=C/C(=C/C=C2C(=O)NC(=S)NC2=O)O1` the entry was “inactive”; with `O=[N+]([O-])c1ccc(N2CCOCC2)c2c1no[n+]2[O-]`, 3.98 µM (active). With `Cc1c(CC(=O)N2C[C@H]3C[C@@H](C2)c2cccc(=O)n2C3)c(=O)oc2cc(O)c(Cl)cc12` the entry was “inactive”; with `COc1ccc(Br)cc1CNCCc1cccc(Cl)c1`, “inactive”. With `Cc1ccc([C@H]2C[C@H](O)[C@@H](n3cc(COC(=O)c4ccccc4)nn3)CN2CC2CCCCC2)cc1` the figure was 31.6 µM (active); with `CCN1C(=O)C(=CNNC(=O)c2ccncc2)C(=O)N(CC)C1=S`, “inactive”; with `Fc1ccc(CNCCc2ccc3c(c2)OCO3)cc1`, “inactive”.

With `COc1cc(Cl)ccc1Nc1ncc(C(=O)N2CCN(c3ccccc3OC)CC2)c2ccccc12`, the Potency result is “inactive”. To `COC(=O)Cn1cc(C=C2C(=O)N(C)C(=O)N(C)C2=O)c2ccccc21` belongs “inactive”. To `O=C1NC(=S)NC(=O)C1=NNc1ccc2c(c1)OCCO2` belongs 44.7 µM (active); to `Cc1cc2c(C(F)(F)F)cc(=O)oc2c2c1NCCC2`, “inactive”. To `Cc1cccc(C)c1-n1nnnc1C(c1cccs1)N1CCC(n2c(O)nc3ccccc32)CC1` (stereo not drawn) belongs 20 µM (active). Regarding `O=c1cc(C(F)(F)F)c2cc3c4c(c2o1)CCCN4CCC3`, the Potency entry was “inactive”. With `CC[n+]1c(/C=C/C=C/c2ccc(N(C)C)cc2)sc2ccccc21` the figure was 5.32 µM (active); with `CCOC(=O)[C@]12Cc3c(cc(OC)c(OC)c3OC)[C@H]1N(C)C(=O)c1cc(OC)ccc12`, 11.2 µM (active). To `Nc1ccc2ccc3cccc[n+]3c2c1` belongs “inactive”; to `N=C(N)N/N=C/c1ccc(N2CCOCC2)cc1`, “inactive”; to `C[C@@]12CC[C@H](O)C[C@@H]1CC[C@H]1[C@H]2CC[C@@]2(C)[C@@H](C3=CC(=O)OC3)CC[C@]12O`, 0.708 µM (active).

`COC(=O)c1ccc(C(C(=O)NC2CCCCC2)N(CCN2CCOCC2)C(=O)Cc2cccs2)cc1` (stereo not drawn): the Potency result was “inactive”. To `COc1ccccc1OCCCn1cc(C=O)c2ccccc21` belongs “inactive”. As to `Nc1c(C(=O)NCc2ccco2)c2nc3ccccc3nc2n1Cc1ccccc1`, the Potency entry was “inactive”. For the molecule `CCOCCSc1nc2c(c(-c3cccs3)c1C#N)CC/C2=C/c1cccs1`, the Potency result was “inactive”. With `CCc1nc2ccc(N3CCN(C)CC3)cc2nc1CC` the entry was “inactive”; with `CCN1C(=O)/C(=C/NNC(=O)c2ccncc2)C(=O)NC1=S`, “inactive”. With `CCn1c(=O)oc2cc(NC(=O)CCl)ccc21` the figure was 37.7 µM (active). With `CC1(C)OC(c2ccccc2)=C/C(=C/C=C2C(=O)NC(=O)NC2=O)O1` the entry was “inactive”; with `COc1ccc(-n2c(/C=C/c3ccc(O)cc3)nc3ccccc3c2=O)cc1`, “inactive”; with `C=C1C(=O)OC2CC3(C)OC3CCC(C)=CC(OC(C)=O)C12` (stereo not drawn), 33.6 µM (active). For the molecule `CC(=O)OC1C2(CC3N4C(=O)C5(CO)SSC4(CC31O)C(=O)N5C)OC(C)C(C)(C)C2=O` (stereo not drawn), the Potency was 2.38 µM (active). Take `CN(C)C(=O)Oc1ccc2nnc3ccnn3c2c1`: the Potency entry was “inactive”. Regarding `Brc1cccc(CNCCc2ccc3c(c2)OCO3)c1`, the Potency entry is “inactive”.

As to `Cc1ccccc1NC(=NCCCN1CC1)Nc1ccccc1C`, the Potency is 9.47 µM (active). To `COc1ccc(C[C@@H]2NC[C@H](O)[C@@H]2OC(C)=O)cc1` belongs 0.0891 µM (active). With `CCn1cc(C(=O)NCCc2ccc(OC)c(OC)c2)c(=O)c2cc(S(=O)(=O)N(C)C3CCCCC3)ccc21` the figure was 25.1 µM (active); with `COc1cccc(C(c2nnnn2C(C)(C)C)N2CCC3(CC2)C(=O)NCN3c2ccccc2)c1OC` (stereo not drawn), 39.8 µM (active).

As to `O=c1[nH]c2ccccc2n1C1CCN(CCCC(c2ccc(F)cc2)c2ccc(F)cc2)CC1`, the Potency is 31.6 µM (active).

`C[C@H]1CC[C@@H]2[C@@H](C)[C@H]3[C@H](C[C@H]4[C@@H]5CC=C6C[C@@H](O[C@@H]7O[C@H](CO)[C@H](O)[C@H](O[C@@H]8O[C@H](CO)[C@@H](O)[C@H](O)[C@H]8O)[C@H]7O[C@@H]7O[C@@H](C)[C@H](O)[C@@H](O)[C@H]7O)CC[C@]6(C)[C@H]5CC[C@]34C)N2C1`: the Potency was 22.4 µM (active). To `COc1cccc(CNCCc2cccc(F)c2)c1OC` belongs “inactive”; to `O=c1ccc2cc(OC3O[C@H](CO)[C@@H](O)[C@H](O)[C@H]3O)c(O)cc2o1` (stereo partly drawn), “inactive”.

Turning to `COP(=O)(OC)c1nc(-c2ccc([N+](=O)[O-])cc2)oc1N1CCCCC1`, the Potency entry is “inactive”.

`CCCCn1c(NS(=O)(=O)c2ccc(C)cc2)c(C(=O)OCC)c2nc3ccccc3nc21`: the Potency entry was “inactive”. With `Cc1ccnc(NS(=O)(=O)c2ccc(NC=C3C(=O)N(C)C(=O)N(C)C3=O)cc2)n1` the entry was “inactive”. As to `CCOC(=O)c1c(NS(=O)(=O)c2ccccc2)n(CCCOC)c2nc3ccccc3nc12`, the Potency entry is “inactive”. With `CC[C@@H](O)C[C@H]1CCC[C@@]2(C[C@@H]3OC(=O)/C=C/[C@@](C)(O)[C@@H](O)[C@H](C)[C@@H](O)[C@H](OC4CCC(N(C)C)C(C)O4)[C@@H](O)[C@](C)(O)CCCCC/C=C/[C@@H]4CC(C)(C)O[C@@]4(O)C[C@H](O2)[C@H]3C)O1` (stereo partly drawn) the figure was 2.99 µM (active); with `COc1ccc(C2CC(c3cccs3)=NN2c2nc(C)c(C(C)=O)s2)cc1OC` (stereo not drawn), “inactive”. `CCCCn1c(N)c(C(=O)NCCN2CCOCC2)c2nc3ccccc3nc21`: the Potency entry was “inactive”. As for `CCCCn1nnnc1C(c1cccc(OC)c1OC)N1CCC2(CC1)C(=O)NCN2c1ccccc1` (stereo not drawn), the Potency is 39.8 µM (active). To `COc1ccc(Nc2nc(N)nc(CSc3nc4ccccc4s3)n2)cc1` belongs 39.8 µM (active); to `CCOc1ccc(N2C(=O)NC(=O)/C(=C\c3ccccc3[N+](=O)[O-])C2=O)cc1`, “inactive”.

`COc1ccc(-n2c(/C=C/c3ccc(O)c(OC)c3)nc3ccccc3c2=O)cc1`: the Potency result is “inactive”. To `CCC1(O)C(=O)OCc2c1cc1n(c2=O)Cc2cc3cc(O)ccc3nc2-1` (stereo not drawn) belongs “inactive”; to `CCC1(C)OC(c2ccccc2)=C/C(=C/C=C2C(=O)NC(=O)NC2=O)O1` (stereo not drawn), “inactive”; to `CC[C@@H]1CN2CCc3cc(OC)c(OC)cc3[C@H]2C[C@@H]1C[C@H]1NCCc2cc(OC)c(OC)cc21`, 0.316 µM (active). For the molecule `CN1/C(=C\C=C2C(=O)NC(=S)NC2=O)C(C)(C)c2ccccc21`, the Potency was 35.5 µM (active). With `COc1ccc(-c2nc(CN3C(=O)CN=C(c4ccccc4)c4cc(Cl)ccc43)c(C)o2)cc1` the figure was 35.5 µM (active); with `COCCCn1c(N)c(C(=O)NCCC(C)C)c2nc3ccccc3nc21`, “inactive”. With `CCOC(=O)[C@]12Cc3ccccc3[C@H]1N(C(C)C)C(=O)c1ccccc12`, the Potency is 22.4 µM (active). To `COc1ccc(C(=O)C2CCCN(Cc3ccc(C)s3)C2)cc1OC` (stereo not drawn) belongs “inactive”; to `Cc1cc([N+](=O)[O-])c2ccccc2[n+]1[O-]`, 31.6 µM (active); to `Cn1c(=O)c2c(nc(NN/C=C3/C(=O)NC(=S)N(C4CCCCC4)C3=O)n2C)n(C)c1=O`, “inactive”.

On to `COc1ccc(C(=O)C2CCCN(Cc3cnc(C)s3)C2)c(OC)c1` (stereo not drawn), for which the Potency result is “inactive”. To `COc1ccc(CN2Cc3cnnn3-c3ccccc3C2C#N)cc1` (stereo not drawn) belongs 12.6 µM (active).
